Screens as filed in PubChem.
OTUD3 block = blocks human OTUD3 ubiquitin-rhodamine cleavage; inhibition, % at 25 µM; actives 0.7% (n = 47,000); Q5T2D3; AID 1645858; purified OTUD3, Ub-rhodamine fluorescence, 2 h
USP28 block = inhibitors of human USP28 deubiquitinase; AID 1645857; Q96RU2; inhibition, % at 25 µM; actives 3% (n = 47,000); purified USP28, Ub-rhodamine cleavage fluorescence, 30 min
USP17 block = inhibitors of human USP17 deubiquitinase | inhibition, % at 50 µM | AID 1645855 | actives 6.5% (n = 47,000) | purified USP17, Ub-rhodamine cleavage fluorescence, 3 h | A8MUK1
USP30 block = blocks human USP30 ubiquitin-rhodamine cleavage; AID 1645860; inhibition, % at 25 µM; Q70CQ3; actives 5.3% (n = 47,000); purified USP30, Ub-rhodamine cleavage fluorescence
Target sequence (Q70CQ3 whole entry, looked up): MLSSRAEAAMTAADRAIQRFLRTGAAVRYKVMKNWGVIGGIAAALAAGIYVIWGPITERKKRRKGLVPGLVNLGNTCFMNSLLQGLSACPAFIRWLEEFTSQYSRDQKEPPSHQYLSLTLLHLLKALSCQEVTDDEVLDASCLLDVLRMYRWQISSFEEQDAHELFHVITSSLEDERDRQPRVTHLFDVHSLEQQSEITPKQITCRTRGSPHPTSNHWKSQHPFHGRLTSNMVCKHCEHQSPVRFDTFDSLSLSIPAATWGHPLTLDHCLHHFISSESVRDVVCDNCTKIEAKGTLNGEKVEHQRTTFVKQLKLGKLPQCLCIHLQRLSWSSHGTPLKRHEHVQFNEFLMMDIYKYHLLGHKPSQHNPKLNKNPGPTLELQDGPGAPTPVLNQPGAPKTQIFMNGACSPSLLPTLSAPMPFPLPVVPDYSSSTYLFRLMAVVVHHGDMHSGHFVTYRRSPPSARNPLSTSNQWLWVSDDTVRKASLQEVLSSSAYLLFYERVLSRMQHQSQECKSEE
* = called active by the depositor; i = inactive; . = not tested or not shown. Sampled rows, rich in hits. Any-hit rate of the full collection: about 12%. Cut-off read from the data, not from the text of the source: active = inhibition above about 30%; inactive = the rest.

SMILES | OTUD3 block | USP28 block | USP17 block | USP30 block
Cc1cccc(NC(=O)C(Sc2ccc(NC(=O)c3ccccc3C(=O)O)cc2)c2ccccc2)c1 (stereo unspecified) | -37 | -15 | -23 | -38
O=C1CC(C(=O)Nc2ccccc2Cl)n2nc(-c3ccccc3)cc2N1 (stereo unspecified) | 13 | 9 | 72* | 27
Cc1ccnc(NC(=O)CC(c2cccc(F)c2)n2cccc2)c1 (stereo unspecified) | 2 | 18 | 5 | 2
CCN1CCc2c(cccc2-n2nnc(C(=O)N3CCOCC3)c2C)C1 | -12 | -13 | -15 | -37
CS(=O)(=O)CS(=O)(=O)Oc1ccc(Cl)c(Cl)c1 | 2 | -16 | 0 | -3
CN1C(=O)COc2cc(-c3noc(C(=O)NCc4ccccc4)n3)ccc21 | 15 | 7 | 44* | 19
CC(=O)c1ccc(N2C(=O)N(Cc3cccc([N+](=O)[O-])c3)c3ccccc3S2(=O)=O)cc1 | 15 | 18 | 14 | 53*
CC(=O)Nc1ccc(NC(=O)C2(c3ccc(Cl)cc3)CCC2)cc1 | -11 | -1 | 45* | 16
COc1ccc(S(=O)(=O)N2CCC[C@@H](Cn3nnc(-c4ccncc4)n3)C2)cc1 | 0 | 5 | 4 | 10
NCCC(=O)N1CCC2(CC1)OC(=O)N(Cc1ccccc1)c1ccccc12 | -8 | 13 | -11 | -4
CCC(C)NC(=O)c1ccc2c(c1)Sc1ncccc1C(=O)N2C1CC1 (stereo unspecified) | -10 | -7 | -7 | -41
COc1ccc(Cn2nc(-c3ccccc3)cc2-c2ccccc2O)cc1 | 23 | 21 | 12 | 43*
CCN(CC)c1ccc(NC(=O)C2=CCN(S(=O)(=O)c3ccc(F)cc3)CC2)c(C)c1 | -3 | 35* | -4 | 14
COc1cccc(CNC(=O)c2ccc(Cn3cncn3)cc2)c1 | 17 | 7 | 8 | 29
COc1ccc(CCNC(=O)c2cc(S(=O)(=O)N3CCOCC3)ccc2F)cc1OC | -4 | -15 | -10 | 0
CCc1cc(=O)n(CC(=O)Nc2cc(C)ccc2OC)c(N2CCOCC2)n1 | 37* | 27 | 36* | 59*
O=C(Nc1ccc2c(c1)OCO2)C1CC(=O)N(c2ccc3c(c2)OCCO3)C1 (stereo unspecified) | -15 | 2 | 15 | -12
Cc1ccc(CNC(=O)c2ccc(N3C(=O)[C@@H]4Cc5ccccc5CN4C3=O)cc2)cc1 | 11 | 11 | 62* | 49*
COc1ccc(CCNC(=O)CN(c2cc(C)cc(C)c2)S(=O)(=O)c2c(C)noc2C)cc1OC | -3 | -10 | 0 | 47*
O=[N+]([O-])c1ccc(N2CCN(c3ncnc4c3[nH]c3ccc(F)cc34)CC2)cc1 | 4 | 3 | 65* | 8
CC1=C(C(=O)Nc2c(C)cc(C)cc2C)C2(CCC(C)CC2)OC1=O (stereo unspecified) | -4 | -8 | 34* | -14
CC(=O)Nc1ccc(CN2CCCC(c3nc4ccc(C)cc4c(=O)[nH]3)C2)cc1 (stereo unspecified) | -5 | 0 | -8 | -4
COc1cccc(-c2nnc(-c3ccccc3NC(=O)c3ccc(Cl)cc3Cl)o2)c1 | 6 | 6 | 15 | 13
CCCc1cc(=O)n2[nH]c(-c3ccc(C)cc3)cc2n1 | -2 | -10 | 43* | -7
O=C(c1cc(C2CC2)[nH]n1)N1CCC(C2Nc3ccccc3S(=O)(=O)N2)CC1 (stereo unspecified) | 11 | 11 | 8 | 22
SMILES | OTUD3 block | USP28 block | USP17 block | USP30 block
O=C(CCC1CCCCC1)Nc1ccccc1C(=O)N1CCOCC1 | 29 | 34* | 70* | 40*
CS(=O)(=O)c1cccc(C(=O)Nc2sc3c(c2C(N)=O)CCCC3)c1 | 8 | 0 | 36* | 15
Cn1cncc1CN1CCC2(C/C=C/CNC(=O)c3ccccc3OCCNC2=O)CC1 | 13 | 5 | 6 | 16
CC(C)=CCc1cccc2c(C3=C(O)C(=O)C(c4c[nH]c5c(CC=C(C)C)cccc45)=C(O)C3=O)c[nH]c12 | 31* | 52* | 72* | 43*
N#Cc1ccc(CC2(Cc3ccc(C#N)cc3)C(=O)N(Cc3ccccn3)C(=O)c3ccccc32)cc1 | 13 | 20 | 16 | 44*
COc1ccc(-c2cc3nc([C@H](C)NC(=O)Cc4cccc(F)c4)nn3cn2)cc1 | 17 | 12 | 37* | 60*
Cc1ccc2nc(NC(=O)CN3CCC(C(N)=O)CC3)sc2c1 | 7 | 3 | 6 | 19
COc1ccc(-c2cc3ncnc(NC(C)c4ccco4)c3s2)cc1 (stereo unspecified) | 6 | 21 | 58* | -21
COc1cccc(Cn2c(=O)c3cccnc3n(-c3ccccc3)c2=O)c1 | -36 | -37 | . | -123
O=C(Cn1nc(-c2ccc3c(c2)OCCO3)ccc1=O)Nc1ccc(Oc2ccccc2)cc1 | 0 | 12 | 31* | 20
COc1cc(NC(=O)COC(=O)Cn2cnc3ccccc32)cc(OC)c1 | -3 | 51* | -3 | 1
CSc1ccccc1C(=O)Nc1sc2c(c1C(N)=O)CCC(C)C2 (stereo unspecified) | -9 | 12 | 80* | -1
CCN(c1ccc(NC(=O)CSc2nnc(-c3ccccc3)n2-c2ccc(OC)c(OC)c2)cc1)C(C)C | 21 | 41* | 63* | 46*
Cn1nc(-c2ccccc2)c(CO)c1Sc1ccccc1Cl | -5 | 8 | 49* | 6
O=C(Nc1ccc2c(c1)OCCO2)c1ccc(CN(c2ccccc2)S(=O)(=O)c2ccccc2)cc1 | -9 | 4 | 0 | -12
CN1C(=O)c2ccccc2C(C(=O)Nc2nc3ccccc3s2)C1c1cccs1 (stereo unspecified) | -1 | -8 | 37* | -15
Cc1ccc(S(=O)(=O)Nc2ccccc2CCc2nc3ccccc3[nH]2)cc1 | -3 | -4 | 0 | 0
Cc1ccc(C(=O)c2cc3c(CO)cnc(C)c3oc2=O)cc1 | 8 | 1 | 2 | 19
CC(C)C(=O)N1CCc2cc(-c3csc(NC(=O)CN4CCc5ccccc5C4)n3)ccc21 | -33 | -27 | 23 | -106
COc1ccc(CCC(=O)Nc2ccc3c(c2)Sc2ccccc2C(=O)N3C)cc1 | 16 | 32* | . | 39*
Cc1cccc(C)c1NC(=O)N1CC(C(=O)NC2CCCC2)C2(CCOCC2)C1 (stereo unspecified) | 16 | 12 | 17 | 18
O=C(c1cscn1)N1CCC2(CN(CC(c3ccccc3)c3ccccc3)C2)C1 | -3 | -20 | -22 | -16
COc1ccc(CCNC(=O)CCCCn2c(=O)c3ccccc3n(Cc3cccc(F)c3)c2=O)cc1OC | 19 | 9 | 60* | 55*
Nc1ncnc(N2CC(=O)N(CCc3ccccc3)C(=O)C2)c1[N+](=O)[O-] | -162 | -221 | -155 | i
CNC(=O)c1sc2nccnc2c1C1CCN(Cc2cccnc2)CC1 | 7 | 0 | 4 | 12
CC(C)Cn1cnc2c1c(=O)n(CC(=O)NCCc1ccc(F)cc1)c(=O)n2Cc1ccccc1 | 17 | 12 | 24 | 43*
COc1ccc(OC)c(NC(=O)C2c3ccccc3C(=O)N(C3CCCC3)C2c2cccs2)c1 (stereo unspecified) | 0 | -5 | -1 | 4
Cc1ccc(NS(=O)(=O)c2cc(C(N)=O)ccc2Cl)cc1C | 7 | 5 | 13 | 21
CN1C(=O)[C@H]2CN(c3ncccn3)C[C@H]2C12CCN(Cc1ccc(Cl)cc1)CC2 | 5 | 3 | -15 | -3
